# Assay outcomes (PubChem)
# Only some compounds are listed: those with a hit (about 14% of all), similar ones and a draw of the others.
# Pf growth 96h: Primary qHTS for delayed death inhibitors of the malarial parasite plastid, 96 hour incubation. P. falciparum luciferase reporter growth, 96 h. Potency, µM (series often up to 28.7 µM), without a hit: at the top dose activity change, negative = inhibition, most hits filed as inhibitors. 320,000 compounds, 6.9% hits. AID 504834, 2011; also: potency is read from the fitted curve at half-maximal effect
#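 96 h incubation, 37 C, 5% CO2, of luciferase-reporter P. falciparum-infected RBCs (2% hematocrit, 0.05% parasitemia final) with test compounds; endpoint luminescence.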
# Pf growth 48h: Primary qHTS for delayed death inhibitors of the malarial parasite plastid, 48 hour incubation; 310,000 compounds, 5.9% hits; Potency, µM (titrated, usually from 28.7 µM), for the others: at the top dose activity change, negative = inhibition, most hits filed as inhibitors; P. falciparum luciferase growth in erythrocytes, 48 h; AID 504832, 2011; also: potency is read from the fitted curve at half-maximal effect
#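 In quantitative HTS format, infected erythrocytes bearing luciferase-reporter parasites were treated for a single generation at 37 C. Luminescence after adding detection reagent served as the growth measure.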
# FBPA Giardia inh: qHTS Assay for Inhibitors of Fructose-1,6-bisphosphate Aldolase from Giardia Lamblia; purified Giardia FBPA; Potency, µM (top dose mostly 59.6 µM), inactives show top-dose activity, negative = inhibition, hits mostly inhibitors; 290,000 compounds, 0.71% hits; AID 2451, 2010; also: potency is read from the fitted curve at half-maximal effect; nearly all actives have a fitted effect of over 55% in size
# Target sequence (A8B2U2 whole entry, looked up): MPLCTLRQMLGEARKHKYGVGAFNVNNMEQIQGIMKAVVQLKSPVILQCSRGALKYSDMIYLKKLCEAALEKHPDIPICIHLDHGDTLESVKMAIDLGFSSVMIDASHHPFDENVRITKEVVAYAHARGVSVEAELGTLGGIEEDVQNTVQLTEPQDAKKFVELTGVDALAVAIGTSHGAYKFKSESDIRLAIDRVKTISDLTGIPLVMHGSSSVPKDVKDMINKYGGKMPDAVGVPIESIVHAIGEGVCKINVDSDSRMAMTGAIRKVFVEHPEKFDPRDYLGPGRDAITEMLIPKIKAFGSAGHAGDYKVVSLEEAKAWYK
#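 Giardia FBPA (40 nM reagent) was preincubated 10 min at RT with compound (up to 57.5 uM final), then substrate plus GAPDH/TPI/NAD/arsenate coupling system with diaphorase/resazurin was added; resorufin fluorescence (525/598 nm) was read after 20 min.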
# Sm TGR block: qHTS Assay for the Inhibitors of Schistosoma Mansoni Peroxiredoxins; Schistosoma mansoni thioredoxin glutathione reductase (TGR), Q962Y6; purified TGR, DTNB reduction, TNB absorbance 405 nm; Potency, µM (top dose mostly 114 µM), for inactives: top-dose activity change, negative = inhibition, usual class: inhibitors; 360,000 compounds, 3% hits; also: potency is read from the fitted curve at half-maximal effect; nearly all actives have a fitted effect of over 60% in size
#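 First, TGR (20 nM dispensed) and NADPH were mixed with compound. Second, a 15 min room-temperature incubation followed. Third, further NADPH and then DTNB were added to start the reaction. Finally, TNB absorbance was monitored kinetically.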
# HCMV antiviral: qHTS Assay for inhibitors of the human cytomegalovirus (HCMV). activity change, negative = inhibition, % at 57.5 µM. 410,000 compounds, 4.5% hits. HFF cells, HCMV-luciferase reporter, 72 h; hits give low values; in the data active = activity change below about -60%; inconclusive = no clear call, values can overlap the other calls; inactive = above about -39%
#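 Human foreskin fibroblasts infected with luciferase-reporter HCMV at MOI 1 PFU/cell, compounds at two doses. Luciferase measured 72 h post infection; normalized to buffer-only basal and Salinomycin (10uM) controls.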
# * hit, by the source's call; ? = inconclusive; · = no result given; [ ] = dose if it differs, or a comment. Unless noted, calls follow the shape of the dose curve; as a rule, active = well fitted curve in the direction sought with a large enough effect; inconclusive = small, poorly fitted or top-dose-only effect, or another doubt; inactive = no such curve, though single readings can be large; an effect the other way counts as inactive or inconclusive. % is scaled to controls: 0 for no effect and ±100 for the full control effect.
SMILES,Pf growth 96h,Pf growth 48h,FBPA Giardia inh,Sm TGR block,HCMV antiviral
COC(=O)c1cc(S(=O)(=O)NCc2ccc(Br)cc2)c[nH]1,-1.1%,8.7%,·,-9.1%,-14.7
Cc1cc(N2CCOCC2)nc(-c2ccccc2O)n1,2.33µM*,13.8%,0.6%,7.6%,70.5
CC(O)CNC(=O)c1ccc(-c2nn(C)c(=O)c3ccccc23)cc1 (centres undefined),7.3%,·,-1.0%,2.3%,31.0
CC1(C)CC(NNCCC#N)=CC(=[N+]2CCCC2)C1,?,0.3%,-27.4%,-22.2%,?
CCOC(=O)c1ccc(-n2c(CCC(=O)O)ccc2-c2ccc(Br)cc2)cc1,·,·,·,20µM*,27.7
Cc1c(C(=O)N2CCOCC2)sc2ncn(CC(=O)N3CCC(C)CC3)c(=O)c12,?,-18.9%,3.8%,10.3%,·
Cc1cc(NC(=O)CSCC(=O)Nc2nc3ccccc3s2)no1,-2.9%,16.4%,·,-7.4%,23.4
O=C(C[n+]1cccc(C(=O)N/N=C/c2cccc([N+](=O)[O-])c2)c1)c1ccccc1,?,3.9%,·,-0.5%,-13.3
Cc1cccc(-c2nnc(SCc3ccc(C#N)cc3)n2Cc2ccco2)c1,?,?,2.3%,5.0%,-35.5
COCC(CN1CCN(C2=NS(=O)(=O)c3ccccc32)CC1)OC(=O)c1ccc(OC)cc1 (centres undefined),?,2.4%,1.3%,2.8%,-11.2
CN(c1ccccc1)S(=O)(=O)c1ccc(C(=O)Nc2ncccc2O)cc1,9.28µM*,6.57µM*,·,?,·
Cc1cc(C)c2c(=O)c3c(oc2c1)C(=O)N(Cc1ccc(F)cc1)C3c1cccc(O)c1 (centres undefined),·,·,·,1.3%,-65.6*
CC(C)(C)OC(=O)NCC12C=CC(O1)C1C(=O)N(Cc3ccccc3)C(=O)C12 (centres undefined),-13.8%,5.2%,2.8%,8.91µM*,-25.5
COc1ccc(/C=N/Nc2cc(C)nc(N)n2)cc1,-2.2%,9.28µM*,-13.6%,-13.4%,-5.4
Cc1ccnc(N/C=C(\C#N)c2nc(-c3cccc(Br)c3)cs2)c1,2.94µM*,11.7µM*,-16.5%,-3.8%,-80.3*
COc1ccc(C2=NCC(=O)N(CC(=O)NCc3ccco3)c3sc4c(c32)CCCC4)cc1OC,?,?,2.0%,22.4µM*,?
COc1cc([N+](=O)[O-])cc(/C=N/NC(=O)c2ccc(C)nc2)c1O,?,32.6%,?,-19.2%,-31.7
CC1CCN(CCOCCOc2ccccc2-c2ccccc2)CC1,20.5%,?,-18.5%,-5.7%,?
CCCCN1CC(=O)N2[C@H]3c4ccccc4OC[C@@H]3[C@H](c3ccccc3)[C@]2(C)C1=O,5.86µM*,?,·,1.2%,1.7
CC1CCCN(S(=O)(=O)c2ccc(NC(=O)C3CCN(C(=O)c4ccco4)CC3)cc2)C1 (centres undefined),?,-21.3%,10.0%,7.9%,-60.1*
CC(=O)Nc1cccc(NC(=O)c2cc([N+](=O)[O-])ccc2N2CCCCC2)c1,-86.0%,?,·,2.0%,-15.3
CCCOc1ccc(NC(=O)CC2C(=O)Nc3ccccc3N2CC(=O)N2CCCC2)cc1 (centres undefined),?,?,·,-10.3%,-60.4*
O=C(NN=Cc1ccccc1O)c1cccc([N+](=O)[O-])c1,·,·,·,·,-96.5*
O=C(NCC(c1ccco1)N1CCCC1)c1cccc(S(=O)(=O)Nc2ccc(F)cc2)c1 (centres undefined),14.7µM*,13.1µM*,·,-10.1%,-25.3
OC[C@@H]1CN(Cc2ccc(-c3ccccc3)cc2)C[C@H](n2cnc3c(NCc4ccco4)ncnc32)O1,·,·,·,·,-89.6*
COc1cccc(C2=NOC(C(=O)Nc3cccnc3)C2)c1 (centres undefined),30.5%,15.8%,2.2%,-25.5%,-23.7
CNC(=O)[C@H](C)[C@@H]1C[C@@]1(C)[C@@H](NC(=O)OCc1ccccc1)c1ccccc1,?,13.1µM*,-4.1%,-1.9%,2.6
CCOc1ccc(NC(=O)NNC(=O)COc2ccc3ccccc3c2)cc1,2.62µM*,-0.9%,6.0%,-1.0%,-24.1
CC(O)CNc1nc2c(c(=O)n(C)c(=O)n2C)n1CCc1ccccc1 (centres undefined),12.7%,11.3%,-5.7%,4.1%,3.3
